LmPK inh: blocks Leishmania mexicana pyruvate kinase activity. Q27686. purified LmPK, Kinase-Glo ATP luminescence, 1 h. Potency, µM (highest dose often 57.5 µM), for inactives: top-dose activity change, negative = inhibition, usual class: inhibitors. 290,000 tested, 0.37% active; note: potency is the fitted concentration of half-maximal effect; % is set by controls: 0 for no effect and ±100 for the full control effect
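0.1 nM LmPK, 0.5 mM PEP, 0.1 mM ADP; 50 mM imidazole pH 7.2, 7 mM MgCl2, 50 mM KCl; 1 h RT. Kinase-Glo luminescence readout, normalized to no-enzyme (full inhibition) and uninhibited wells.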
Sm TGR inh: blocks Schistosoma mansoni thioredoxin glutathione reductase | Q962Y6 | purified TGR, DTNB reduction, TNB absorbance 405 nm | Potency, µM (doses to about 114 µM), for the others: top-dose activity change, negative = inhibition, hits mostly inhibitors | 360,000 tested, 3% active | AID 485364; note: potency is the fitted concentration of half-maximal effect; % is set by controls: 0 for no effect and ±100 for the full control effect; nearly all actives have a fitted effect of over 60% in size
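Kinetic colorimetric format: TGR-catalysed, NADPH-driven DTNB reduction monitored via TNB absorbance. Enzyme dispensed at 20 nM; compound exposure 15 min at room temperature before reaction start.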
Giardia FBPA inh: Giardia lamblia aldolase inhibition | A8B2U2 | purified Giardia FBPA | Potency, µM (top dose mostly 59.6 µM), for the others: at the top dose activity, negative = inhibition, usual class: inhibitors | 290,000 tested, 0.71% active; note: potency is the fitted concentration of half-maximal effect; % is set by controls: 0 for no effect and ±100 for the full control effect; nearly all actives have a fitted effect of over 55% in size
Target sequence (A8B2U2 whole entry, looked up): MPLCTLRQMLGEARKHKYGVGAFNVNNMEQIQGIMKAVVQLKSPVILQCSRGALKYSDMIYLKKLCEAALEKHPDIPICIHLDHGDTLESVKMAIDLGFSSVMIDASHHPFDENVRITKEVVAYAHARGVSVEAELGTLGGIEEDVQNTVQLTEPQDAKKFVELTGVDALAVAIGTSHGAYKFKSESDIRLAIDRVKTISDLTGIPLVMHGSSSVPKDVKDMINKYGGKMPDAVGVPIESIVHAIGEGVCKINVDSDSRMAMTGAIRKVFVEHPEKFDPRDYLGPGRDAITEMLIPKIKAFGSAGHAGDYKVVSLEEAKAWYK
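40 nM FBPA preincubated 10 min at RT with compound (up to 57.5 uM final), then substrate plus GAPDH/TPI/NAD/arsenate coupling and diaphorase/resazurin added. Fluorescence read after 20 min at RT, 525/598 nm.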
Shiga inhibitor: blocks Shiga toxin action in Vero cells; Vero cells, Shiga toxin protein synthesis inhibition reporter; AID 2315; inhibition, % at 38.7 µM; 290,000 tested, 9.2% active; in the data active = inhibition mostly above about 28%, no sharp cut-off; inactive = mostly below about 43%; note: 0% is about no effect
TbPYK inhibitor: blocks Trypanosoma brucei pyruvate kinase; Q57TT1; TbPYK enzyme, Kinase-Glo Plus ATP luminescence, 45 min; Potency, µM (doses to about 76.8 µM), inactives show top-dose activity, negative = inhibition, most hits filed as inhibitors; 410,000 tested, 0.12% active; note: potency is the fitted concentration of half-maximal effect; % is set by controls: 0 for no effect and ±100 for the full control effect; nearly all actives have a fitted effect of over 50% in size
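T. brucei PYK with substrate was exposed to pin-transferred compounds across a concentration series, then started with 130 uM ADP (final). After 45 min at room temperature, Kinase-Glo Plus luminescence was read, normalized and curve-fitted.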
Cycloheximide cs: counter-screen hit for Shiga toxin inhibitors, cycloheximide; AID 2314; cell reporter, cycloheximide protein synthesis inhibition counterscreen; 300,000 tested, 12% active; max response, %; in the data active = max response mostly above about 13%, no sharp cut-off; inactive = mostly below about 14%; note: read at 38.3 µM for the half of the compounds with a filed dose; 0% is about no effect
The depositor's hits bear a star; ? = inconclusive; · = no result given; [ ] = another dose, or the depositor's remark. The entries come from a sample that favours hits as a whole. Unless noted, calls come from the whole dose curve; as a rule, active = well fitted curve in the direction sought with a large enough effect; inconclusive = small, poorly fitted or top-dose-only effect, or another doubt; inactive = no such curve, though single readings can be large; an effect the other way counts as inactive or inconclusive.

SMILES	LmPK inh	Sm TGR inh	Giardia FBPA inh	Shiga inhibitor	TbPYK inhibitor	Cycloheximide cs
Cc1nccc(-c2cc(-c3ccc(Cl)cc3Cl)no2)n1	-26%	10%	-1%	97*	1%	36*
O=C(/C=C/c1ccccc1)Nc1cccc(S(=O)(=O)Nc2ccccc2F)c1	-1%	-3%	0%	39*	?	10
COCCn1c(C)cc(O)c(C(c2ccccc2)N2CCN(CCO)CC2)c1=O (centres undefined)	·	3.5µM*	·	·	-8%	·
Cc1n[nH]c(C)c1Sc1ccccc1N=Cc1cc(Cl)cc([N+](=O)[O-])c1O	-6%	-8%	-15%	-18	-3%	-3
CC(C)COc1cccc(C(=O)Nc2ccc(CN3CCOCC3)cc2)c1	4%	13%	-8%	16	-4%	17
CC(=O)Nc1cccc(NC(=O)c2cc(Cl)ccc2Cl)c1	-2%	-1%	-9%	-9	1%	-12
CCc1cccc2c(C(=S)N3CCCC3)c[nH]c12	2%	-5%[57.1 µM]	-5%	20	1%	15*
O=C(NCc1cccnc1)c1cc(C2CCCN(S(=O)(=O)c3ccccc3)C2)on1 (centres undefined)	·	·	·	·	-8%	·
Cc1cc(-c2ccccc2)[nH]c(=O)c1C#N	1%	-2%	4%	12	4%	-5
CCN(CC)C(=O)c1[nH]cnc1C(=O)N[C@H](C)c1ccccc1	·	4%	·	·	-3%	·
CC1CC(=Cc2ccc([N+](=O)[O-])cc2)C(=O)O1 (centres undefined)	·	·	·	·	-2%	·
COC(=O)c1ccccc1CSc1nsc(/C=C/N(C)C)c1C#N	-3%	11%	-8%	-10	?	-6
CSCC(=O)NS(=O)(=O)c1ccc(C)cc1	3%	2%	?	-4	1%	7
O=C(Cc1ccc(Br)cc1)N1CCN(c2ccccc2O)CC1	5%	-22%	-6%	95*	0%	36*
Cc1cc(C(=O)NCc2ccc(C(=O)O)o2)c(C)o1	5%	-3%	12%	8	-4%	-3
O=C(CCCc1c[nH]c2ccccc12)Nc1ccc2ccccc2c1	2%	1%	2%	68*	-6%	38*
COC(=O)[C@@]1(Cc2ccc(OC)cc2)[C@@H]2[C@@H](CC(=O)[C@H]2CC(=O)C(=O)N2CCCC2)CN1C(=O)c1ccccc1	·	·	-15%	·	·	·
Cc1ccc(Nc2nc(N)nc(CSc3nc4ccccc4s3)n2)cc1	1%	0%	-10%	37*	-3%	37*
N=c1n(CCN2CCOCC2)c2ccccc2n1CC(=O)c1ccc(Cl)c(Cl)c1	4%	9%	?	11	2%	24*
COC(=O)c1c(C)oc(C)c1S(=O)(=O)N1CCCC1	3%	50µM*	3%	-6	3%	-2
Cc1ccc(C(=O)O)cc1N1CCCC1=O	1%	4%	0%	-2	5%	-2
O=C(O)c1ccc2c(c1)C(=O)N([C@H](Cc1ccc(C(F)(F)F)cc1)C(=O)O)C2=O	·	-1%	14%	-6	·	-2
O=C(Nc1cccnc1Cl)c1ccc2c(Cl)c3c(nc2c1)CCC3	1%[11.5 µM]	1%	-4%	44	0%	23*
CCCSC1=NC2(CCN(C(=O)NC3CCCCC3)CC2)N=C1c1ccc(Cl)cc1	·	4%	·	·	-2%	·
O=C(CCNc1cc(Cl)cc(Cl)c1)c1cccs1	2%	?	-6%	43	0%	18*
SMILES	LmPK inh	Sm TGR inh	Giardia FBPA inh	Shiga inhibitor	TbPYK inhibitor	Cycloheximide cs
CNc1nnc(SCC(=O)c2cc(C)n(C3CC3)c2C)s1	·	-26%	·	·	-17%	·
O=C(O)CC/C=C\CC[C@@H]1[C@@H](N2CCCCC2)[C@@H](O)C[C@@H]1OCc1ccc(-c2ccccc2)cc1	·	·	·	·	-6%	·
FC(F)(F)c1nc(SCc2ccc(Cl)cc2Cl)n[nH]1	5%	4%	-14%	28	1%	20*
COC(=O)c1ccc(NC(=O)CN2C(=O)c3cccc4cccc2c34)cc1	·	6%	·	·	0%	·
Cc1ccc(-n2ncc3c(NCc4ccccc4)ncnc32)cc1C	·	-2%	·	·	-2%	·
O=C(CCNNC(=O)c1ccncc1)NCc1ccccc1	7%	40µM*	0%	-8	-6%	-3
CCNC(=S)NCc1ccco1	-6%	5%	-3%	11	-1%	-3
CCCNC(=O)C(Cc1ccc(I)cc1)NC(=O)c1ccc2ccccc2n1 (centres undefined)	·	-1%	·	·	2%	·
COc1ccc(OC)c(NCc2cccn2-c2nnc(N3CCC(C)CC3)s2)c1	·	12%	·	69*	-18%	31*
COCCOC(=O)C1=C(C)NC(=O)NC1c1ccc(-c2ccc(F)cc2)o1 (centres undefined)	-2%	10µM*	3%	1	-5%	10
Cc1ccccc1OCc1nc(-c2ccccc2)no1	-5%	4%	3%	66*	-1%	39*
Cc1nc2ccccc2c(=O)n1/N=C/c1ccccn1	-3%	-20%	11%	22	0%	28*
CN(CCC1CCOCC1)C(=O)CC1C(=O)NCCN1Cc1ccccc1F (centres undefined)	1%	45µM*	-30%	12	-1%	0
CS(=O)(=O)Nc1ccc(C2=NN(S(C)(=O)=O)C(c3ccc4nccnc4c3)C2)cc1 (centres undefined)	2%	2%	2%	26	-17%	15*
O=C(Nc1ccc2c(c1)CCC2)c1c(F)cccc1Cl	-2%	-11%	-10%	112*	3%	54*
Cc1ccc(S(=O)(=O)NN=C(c2ccccc2)c2cccs2)cc1	·	·	·	·	7%	·
COc1cccc(/C=N/NC(=O)Cn2nc(C)c([N+](=O)[O-])c2C)c1O	3%	-18%	-29%	-3	4%	-2
CCN(CC)c1ncnc2c1ncn2[C@H]1CN(Cc2ccc(OC)cc2)C[C@@H](CO)O1	·	·	·	·	3%	·
O=C(NCc1ccc(Cl)cc1)C1CCCN1C(=O)Nc1ccccc1 (centres undefined)	4%	-17%	7%	-8	-3%	-4
COc1ccc(OCCSc2nc(N)cc(N)n2)cc1	4%	0%	-3%	101*	-6%	49*
COc1ccc(OC)c(/C=C2\N=C(c3ccccc3)OC2=O)c1	2%	7%	-6%	·	-5%	-2
O=C(Nc1ccc2c(c1)OCO2)Nc1ccc(F)cc1F	-6%	12%	-2%	87*	-2%	65*
CCOC(=O)/C(=C/c1ccc(OC(=O)c2ccccc2)cc1)C(C)=O	-3%	?	-1%	39*	-18%	7
O=C(COC(=O)c1cccs1)NCC1CCCCC1	-6%	-4%	-6%	23	-1%	20*
